Screening data from PubChem.
3T3 cytotox – Cytotoxic Profiling in NIH 3T3 Cell Line of Diverse Libraries Using Quantitative High-Throughput Screening; AID 1345082, 2018; Potency, µM (highest dose often 96.7 µM), most hits filed as inhibitors; NIH 3T3 viability, CellTiter-Glo ATP luminescence, 48-72 h; 94,000 tested, 4.3% active; note: nearly all actives have a fitted effect of over 55% in size
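First NIH 3T3 cells are plated at 400 cells/well; next compound is pinned in; then plates incubate 48 or 72 hr at 37 °C; finally CellTiter-Glo is added and luminescence read after 10 min.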
NPR1 antag – Natriuretic polypeptide receptor (hNpr1) antagonism - Primary qHTS; Atrial natriuretic peptide receptor 1 (Homo sapiens), P16066; AID 1347048, 2019; HEK293 hNpr1 GloSensor cGMP, ANP-stimulated luminescence; Potency, µM (series often up to 46.3 µM), actives largely listed as inhibitors; 76,000 tested, 1.6% active; calls by dose curve; note: nearly all actives have a fitted effect of over 60% in size
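Compound pre-incubated 30 min at room temperature on GloSensor-loaded HEK293 cells stably carrying hNpr1 and the pGS-40F cGMP biosensor. Stimulation uses hNppA at 0.1 nM final; luminescence is taken at baseline and 20 min post-agonist.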
GPT2 inh – Primary qHTS assay for inhibitors of Glutamate pyruvate transaminase 2 (GPT2) | Alanine aminotransferase 2 (Homo sapiens), Q8TD30 | Recombinant GPT2, coupled pyruvate oxidase/HRP Amplex Red fluorescence | Potency, µM (series often up to 57.7 µM), actives largely listed as inhibitors | 100,000 tested, 0.25% active | AID 1671188, 2021; note: nearly all actives have a fitted effect of over 60% in size
Target sequence (Q8TD30 whole entry, looked up): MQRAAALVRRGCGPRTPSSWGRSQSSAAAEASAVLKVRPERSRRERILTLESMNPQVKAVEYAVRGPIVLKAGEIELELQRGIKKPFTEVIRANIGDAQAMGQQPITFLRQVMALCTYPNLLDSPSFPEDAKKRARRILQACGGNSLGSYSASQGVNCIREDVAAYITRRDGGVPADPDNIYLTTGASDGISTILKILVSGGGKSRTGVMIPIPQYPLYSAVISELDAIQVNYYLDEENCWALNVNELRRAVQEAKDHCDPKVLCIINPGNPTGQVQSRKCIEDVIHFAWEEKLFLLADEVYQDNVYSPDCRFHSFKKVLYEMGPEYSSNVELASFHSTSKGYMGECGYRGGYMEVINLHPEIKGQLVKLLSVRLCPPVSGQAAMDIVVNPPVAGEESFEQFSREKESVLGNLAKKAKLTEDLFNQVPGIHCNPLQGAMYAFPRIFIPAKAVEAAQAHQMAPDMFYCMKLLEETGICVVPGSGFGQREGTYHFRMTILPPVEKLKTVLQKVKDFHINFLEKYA
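GPT2 10ng/uL, a-KG 250uM, L-Ala 2mM, HEPES pH7.5 + 0.0001% Tween; 30 min RT. Then Amplex mix (PO/HRP/ThPP), 30 min RT dark, fluorescence. AOA 50uM used as positive control.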
Luciferase inh – Firefly luciferase inhibition profiling of diverse chemical library using quantitative high-throughput screening; 76,000 tested, 2.5% active; Luciferin 4-monooxygenase (Photinus pyralis), P08659; Potency, µM (titrated, usually from 115 µM), most hits filed as inhibitors; purified P. pyralis luciferase, luminescence, biochemical; AID 1347043, 2019; note: nearly all actives have a fitted effect of over 65% in size
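Cell-free enzyme assay, 10nM P. pyralis luciferase, luciferin and ATP each at 10uM. Inhibition profiled over a 6-point titration, read as luminescence.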
HEK293 tox – Cytotoxic Profiling in HEK 293 Cell Line of Diverse Libraries Using Quantitative High-Throughput Screening; AID 1345083, 2018; HEK 293 viability, ATP luminescence (CellTiter-Glo), 48-72 h; Potency, µM (top dose mostly 115 µM), hits mostly inhibitors; 94,000 tested, 6.6% active; note: nearly all actives have a fitted effect of over 60% in size
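Pintool-delivered compounds were incubated with HEK 293 cells (250 cells/well) at 37 degree Celsius for 48 or 72 hr. ATP-dependent luminescence (CellTiter-Glo) then reported remaining viable cells.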
Numbers stand for hits; n = inactive; u = inconclusive; x = no result given; [ ] = remark or other dose. Most compounds without a hit are left out; they make up all but 10% or so of the library. Unless noted, calls come from the whole dose curve; as a rule, active = well fitted curve in the direction sought with a large enough effect; inconclusive = small, poorly fitted or top-dose-only effect, or another doubt; inactive = no such curve, though single readings can be large; an effect the other way counts as inactive or inconclusive.

SMILES	3T3 cytotox	NPR1 antag	GPT2 inh	Luciferase inh	HEK293 tox
Cn1nccc1CN1CC(Oc2ccc(F)cc2F)C1	n	x	n	x	n
O=C(c1ccc(Cl)cc1)N1CCC2(C1)C(=O)N(CCc1ccccc1)c1ccccc12 (stereo not given)	u	x	n	x	u
CNC(=O)CCn1ncc2cc(OCc3ccccc3-c3cnc(OC)nc3)ccc21	n	n	n	u	u
O=C(Nc1cccn2nc(C3CCC3)nc12)c1ccccn1	8.9µM	n	n	n	u
Cc1cc(C)cc(NC(=O)Cn2c(N3CCC(C)CC3)nc(C)cc2=O)c1	u	u	n	n	u
CCCS(=O)(=O)N[C@H]1CO[C@H]2[C@@H]1OC[C@H]2OC(=O)Nc1ccc(C(C)=O)cc1	n	n	n	n	n
COCCc1noc(-c2nc(-c3ccc(OC)c(OC)c3)no2)n1	n	n	n	n	n
COc1ccc(NC(=O)O[C@@H]2CO[C@H]3[C@@H]2OC[C@@H]3NC(=O)c2ccco2)cc1	n	n	n	n	n
Cc1ccc(C2Cn3nnc(C(=O)N4CCC(C(=O)Nc5ccc(C)c(F)c5)CC4)c3CO2)cc1 (stereo not given)	n	n	n	u	n
NC(=O)N1CCCC(C(=O)NCCc2noc(-c3ccccc3)n2)C1 (stereo not given)	n	n	n	n	n
O=C(N[C@H]1CO[C@H]2[C@@H]1OC[C@H]2OCc1ccccc1)c1ccc(C(F)(F)F)cc1	n	u	n	u	79µM
COC(=O)c1ccc2nc(C[C@@H]3C[C@@H](C(C)C)[C@H](CNS(=O)(=O)c4ccccc4)C=C3C)[nH]c2c1	32µM	n	n	n	28µM
O=C(c1cnc2n1CCN(CCc1ccccc1)CC2)N1CCC(c2ccccc2)CC1	u	u	n	n	79µM
O=C1c2cc(N3CCOCC3)nc(-c3cccc(CO)c3)c2CN1Cc1ccccc1	n	n	n	n	79µM
C#CCNC(=O)[C@@H]1Cc2cn(Cc3cccnc3)c3cccc(c23)[C@H](CC(C)C)N1	79.4µM	n	n	n	56.2µM
COc1ccccc1-c1[nH]ncc1CN1CCCC(C(=O)NCc2ccccc2)CCNC(=O)CC1 (stereo not given)	n	n	n	n	n
Nc1nc2c(ncn2[C@@H]2O[C@H](CO)[C@@H](O)[C@H]2O)c(=O)[nH]1	x	x	n	x	x
C=CCOCC(O)CN1CCC(=O)N(Cc2ccco2)Cc2c1ccc(OC)c2OCC=C (stereo not given)	n	x	x	x	u
O=C(Nc1ccc2c(c1)OCCO2)N1CCC2(CC1)CC(N1CCOCC1)CCO2 (stereo not given)	n	x	n	x	n
CCn1ccnc1CN1CCC2(CCC(=O)N(CCc3ccncc3)C2)CC1	u	n	n[11.5 µM]	n	n
COCCNC(=O)[C@@H]1Cc2cn(Cc3cccnc3)c3cccc(c23)[C@H](CC(C)C)N1	u	n	u	n	44.7µM
COCC(=O)NC1CCCN(Cc2ccc(-c3cc(C)cc(C)c3)cc2)C1 (stereo not given)	u	x	n	x	u
O=C(Nc1cccc(F)c1)[C@@H]1C[C@@H](c2ccc(F)cc2)N([S+](=O)([O-])c2cccnc2)C1	u	n	n	n	u
Cc1ccc(C(=O)NC2CCN(Cc3cccc(-c4ccc(F)c(F)c4)c3)CC2)cc1	35µM	x	n	x	u
O=C1CCCCCN1C1CCN(Cc2ccccn2)CC1	n	n	n	n	n
SMILES	3T3 cytotox	NPR1 antag	GPT2 inh	Luciferase inh	HEK293 tox
c1csc(-c2nc3nccc(-c4cccs4)n3n2)c1	u	n	n	n	u
COc1ccc(-c2cc3c(=O)n(CCNC(=O)c4cccc5[nH]ccc45)ccn3n2)cc1	u	n	n	6.3µM	32µM
CSc1ccc(NC(=O)c2cc(-c3ccc[nH]3)n[nH]2)cc1	n	n	n	4.5µM	n
CN(C)CCN1C(=O)CC[C@]2(C(=O)NCc3cc(F)cc(F)c3)CCCC[C@@H]12	n	n	n	n	n
Cc1c(-c2ccc(F)cc2)[nH]c2ccc(CNC(=O)CCN3CCCO3)cc12	u	u	n	25µM	32µM
O=C(C1CCCN(c2nc3ncccc3o2)C1)N1CCCC1 (stereo not given)	n	n	n	n	n
O=C(c1ccccc1)N1CCn2c(nn(-c3ccc(F)cc3)c2=O)C1	n	n	n	n	100µM
O=C(O)CCn1ncc2cc(OC3CCN(C(=O)Oc4ccccc4Cl)CC3)ccc21	8.91µM	x	n	n	n
O=C(C1CCCCC1)N1CC[C@H](c2nnc(-c3cccnc3)o2)C1	n	n	u	n	n
COc1cccc(-c2ccc(C(=O)N3CCC(NC(=O)C4CCCC4)CC3)cc2)c1	u	x	n	x	u
COc1ccc2cc1Nc1ccc(cc1)C[C@H](NC(=O)Cc1cccc(Cl)c1)C(=O)N(C)[C@H](C(=O)NCCC(C)C)C2	25µM	n	n	n	u
CCc1cccc(OCC(=O)c2ccc3c(c2)N(CC(=O)NCc2ccco2)C(=O)CO3)c1	n	n	n	n	u
Cc1ccc(NC(=O)Nc2cccc(-c3ccc(N4CCOCC4)nn3)c2)cc1	n	u	n	0.63µM	u
Cn1cc(CN2CCOC[C@H]2c2nc(C(C)(C)C)co2)c2ccccc21	u	n	n	n	89µM
O=C(C1CC(=O)N(c2ccc(F)c(Cl)c2)C1)N1CCc2c(nc[nH]c2=O)C1 (stereo not given)	n	n	n	n	n
COc1ccccc1-c1cn2c(n1)CO[C@@H](CNC(=O)c1ccc(Cl)cc1)C2	u	n	n	n	100µM
O=C(Cn1ccn2nc(-c3ccccc3)c(CO)c2c1=O)NCCc1ccc(Cl)cc1	u	n	n	n	u
O=C(NCc1ccc(C(F)(F)F)cc1)C1CCN(C(=O)c2ccc(-c3cncnc3)cc2)CC1	18µM	x	x	x	u
COc1ccc(OCC2CC3(CCCCC3)CN2C(=O)Cc2cccc(F)c2)cc1 (stereo not given)	40µM	x	n	x	40µM
COc1cc(NC(=O)c2cc3n(n2)CC(c2ccc(Cl)cc2)OC3)cc(OC)c1OC (stereo not given)	u	n	n	n	45µM
O=C(NCC(=O)N1CCC(c2ccccc2)CC1)c1cccc(-c2ccsc2)c1	u	x	n	x	35µM
C[S+](=O)([O-])c1ccc(-c2cc(C(=O)N3CCN(c4ncccn4)CC3)nn3cccc23)cc1	n	x	n	x	50µM
Cc1nn(-c2ccccc2)c2c1C(C1CC1)N(C1CCN(C(=O)c3ccccc3Cl)C1)C2=O (stereo not given)	22µM	x	x	x	35µM
Cc1ccc(-c2cc(N3CCCN(C(=O)c4ccccc4F)CC3)n[nH]2)cc1C	u	n	u	n	28µM
COc1ccccc1Nc1ccnc(N2CCC(C(=O)N3CCCC3)CC2)n1	u	x	n	x	u
CN(C)CC(=O)N1CCC(N2C(=O)C3(CCCC3)C2c2ccccc2)CC1 (stereo not given)	n	n	n	n	n
